# Measured values published in PubChem BioAssay (NCATS).
# Values joined by “and” are separate entries in the source; they are usually repeats but may differ in a detail not shown here. Equal entries are not always repeated. Inconclusive results are not listed. Where a call stands in place of a potency, no number is given. Active and inactive are the calls of the source. Unless noted, calls follow the shape of the dose curve; as a rule, active = well fitted inhibition curve with a large enough effect; inconclusive = small, poorly fitted or top-dose-only effect; inactive = flat fitted curve, though single readings scatter.
# Columns and labels:
# [1] = target: Estrogen receptor (Homo sapiens) (UniProt P03372); test: qHTS assay for small molecule antagonists of estrogen receptor alpha signaling (AID 588513; active = well fitted curve in the direction sought with a large enough effect in the signal ratio, with a control signal flat, not every such curve was filed as active; the % refers to the signal ratio)
# How it was run: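 Fluorescence from CCF4 substrate after 2 h at room temperature gave reporter activity; cells had been exposed to compound and 0.5nM 17-beta-estradiol for 18 h at 37 C. Hill-equation fitting yielded IC50 and maximal response.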
# [2] = target: Glucocorticoid receptor (Homo sapiens) (UniProt P04150); test: qHTS assay for small molecule agonists of glucocorticoid receptor signaling (AID 588532; active = well fitted curve in the direction sought with a large enough effect in the signal ratio, with a control signal flat; the % refers to the signal ratio); settings: HeLa MMTV-bla, beta-lactamase ratio, agonist, 18 h; stronger effect = higher value; percent of dexamethasone control, DMSO zero
# How it was run: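 Using MMTV-bla HeLa cells in medium with 1% stripped FBS and 25 mM HEPES, compounds were titrated and incubated overnight-length (18 h). Beta-lactamase cleavage of CCF4 was quantified by dual-emission fluorescence.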
# [3] = target: Glucocorticoid receptor (Homo sapiens) (UniProt P04150); test: qHTS assay for small molecule antagonists of glucocorticoid receptor signaling (AID 588533; active = well fitted inhibition curve with a large enough effect in the signal ratio, with a control signal flat, not every such curve was filed as active; the % refers to the signal ratio;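 also: cells stimulated with 2 nM dexamethasone as agonist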)
# How it was run: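 Antagonist-mode qHTS: compound titrations added to GRE-bla HeLa cells, then dexamethasone 2 nM final; 18 h, 37 C. CCF4 FRET fluorescence normalized to dexamethasone and DMSO; IC50 from Hill fit.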
# [4] = qHTS assay for small molecule antagonists of peroxisome proliferator-activated receptor delta signaling (AID 588535; active = well fitted inhibition curve with a large enough effect in the signal ratio, with a control signal flat, not every such curve was filed as active; the % refers to the signal ratio;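 as to max response: cells co-treated with a PPAR-delta agonist as stimulator during compound exposure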); settings: HEK293T PPARd-UAS-bla, beta-lactamase FRET ratio, 18 h; 460 nm channel
# How it was run: (§1)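 Cell-based beta-lactamase assay in antagonist mode: 4000 HEK293T PPAR-delta-UAS-bla cells per well, 5 hr preincubation then 18 hr compound incubation at 37 C. IC50 obtained by Hill equation fitting.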
# [5] = target: Peroxisome proliferator-activated receptor delta (Homo sapiens) (UniProt Q03181); test: as above
# How it was run: as §1
# [6] = target: DNA dC->dU-editing enzyme APOBEC-3G (Homo sapiens) (UniProt Q9HC16); test: qHTS for inhibitors of Vif-A3G interactions: Validation (AID 588379)
# How it was run: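 HeLa cells stably expressing Vif and A3G-eYFP, 700 cells/well, incubated overnight at 37 deg C, then exposed to compound overnight at 37 deg C. Inhibition of Vif-mediated degradation read as increased yellow fluorescence (Ex 488/Em 500-530) by laser-scanning cytometry.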
# [7] = target: Bile acid receptor (Homo sapiens) (UniProt Q96RI1); test: qHTS assay for small molecule antagonists of farnesoid X receptor signaling (AID 588526; calls by dose curve)
# How it was run: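 Beta-lactamase reporter antagonist mode: HEK293T FXR-UAS-bla cells, titrated compound, CDCA stimulation, 16 h 37 C, CCF4 dye 2 h RT. Data normalized to CDCA 50 uM and DMSO; Hill-fit IC50.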
# [8] = target: Androgen receptor (Homo sapiens) (UniProt P10275); test: qHTS assay for small molecule agonists of androgen receptor signaling (AID 588515; active = well fitted curve in the direction sought with a large enough effect in the signal ratio, with a control signal flat; the % refers to the signal ratio); settings: AR-UAS-bla HEK293, beta-lactamase ratio, agonist 16 h; stronger effect = higher value
# How it was run: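 EC50 and efficacy came from Hill fits of titrations (up to 92 uM) normalized to 30 nM R1881 as 100% and DMSO as 0%. Compound exposure was 16 h at 37 C on AR-UAS-bla HEK293 cells, with a 405/460/530 nm CCF4 fluorescence read.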
# [9] = target: Androgen receptor (Homo sapiens) (UniProt P10275); test: qHTS assay for small molecule antagonists of androgen receptor signaling (AID 588516; active = well fitted curve in the direction sought with a large enough effect in the signal ratio, with a control signal flat, not every such curve was filed as active; the % refers to the signal ratio)
# How it was run: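 Cells were plated and incubated 5 h, compounds added in titration, then R1881 (10 nM final) as agonist. After 16 h at 37 C, CCF4 substrate was loaded for 2 h at room temperature and fluorescence measured.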
# Chain of Glucocorticoid receptor (Homo sapiens) (P04150 whole entry, looked up): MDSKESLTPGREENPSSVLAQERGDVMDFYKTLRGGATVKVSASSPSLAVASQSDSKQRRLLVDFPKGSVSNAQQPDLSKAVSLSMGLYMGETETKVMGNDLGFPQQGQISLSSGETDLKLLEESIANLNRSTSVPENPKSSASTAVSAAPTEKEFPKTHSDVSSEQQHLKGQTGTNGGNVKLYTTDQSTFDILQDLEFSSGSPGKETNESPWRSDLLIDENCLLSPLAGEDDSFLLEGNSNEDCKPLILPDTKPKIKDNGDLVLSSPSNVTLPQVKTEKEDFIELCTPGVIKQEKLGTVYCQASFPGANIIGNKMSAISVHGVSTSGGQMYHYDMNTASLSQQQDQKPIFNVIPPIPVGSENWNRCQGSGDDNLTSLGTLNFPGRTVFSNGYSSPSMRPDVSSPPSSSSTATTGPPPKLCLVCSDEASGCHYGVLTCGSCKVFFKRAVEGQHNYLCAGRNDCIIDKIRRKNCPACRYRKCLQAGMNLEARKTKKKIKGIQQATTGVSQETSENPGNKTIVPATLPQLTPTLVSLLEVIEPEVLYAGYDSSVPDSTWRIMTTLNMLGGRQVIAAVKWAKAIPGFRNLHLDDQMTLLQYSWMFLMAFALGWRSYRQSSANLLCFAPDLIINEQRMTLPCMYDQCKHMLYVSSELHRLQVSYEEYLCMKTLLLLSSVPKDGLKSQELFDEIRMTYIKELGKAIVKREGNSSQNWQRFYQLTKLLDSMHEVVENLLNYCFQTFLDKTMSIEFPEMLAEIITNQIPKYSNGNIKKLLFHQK
# Chain of Estrogen receptor (Homo sapiens) (P03372 whole entry, looked up): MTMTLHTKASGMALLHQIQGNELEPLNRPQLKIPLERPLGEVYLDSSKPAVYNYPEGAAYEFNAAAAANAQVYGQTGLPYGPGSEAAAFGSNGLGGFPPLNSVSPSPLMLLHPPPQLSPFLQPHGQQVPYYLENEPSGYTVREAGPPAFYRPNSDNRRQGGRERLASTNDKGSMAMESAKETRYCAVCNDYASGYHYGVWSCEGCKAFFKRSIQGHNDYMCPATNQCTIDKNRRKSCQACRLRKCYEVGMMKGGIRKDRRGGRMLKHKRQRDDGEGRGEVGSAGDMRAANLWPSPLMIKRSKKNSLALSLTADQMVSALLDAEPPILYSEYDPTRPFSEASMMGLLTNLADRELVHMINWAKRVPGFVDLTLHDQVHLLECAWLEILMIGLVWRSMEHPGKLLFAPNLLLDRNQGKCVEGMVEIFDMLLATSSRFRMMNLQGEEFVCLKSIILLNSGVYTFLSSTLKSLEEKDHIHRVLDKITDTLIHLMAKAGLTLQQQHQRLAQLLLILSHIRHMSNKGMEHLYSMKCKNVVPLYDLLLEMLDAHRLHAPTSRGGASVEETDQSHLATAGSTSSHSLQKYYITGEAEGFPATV
# Chain of DNA dC->dU-editing enzyme APOBEC-3G (Homo sapiens) (Q9HC16 whole entry, looked up): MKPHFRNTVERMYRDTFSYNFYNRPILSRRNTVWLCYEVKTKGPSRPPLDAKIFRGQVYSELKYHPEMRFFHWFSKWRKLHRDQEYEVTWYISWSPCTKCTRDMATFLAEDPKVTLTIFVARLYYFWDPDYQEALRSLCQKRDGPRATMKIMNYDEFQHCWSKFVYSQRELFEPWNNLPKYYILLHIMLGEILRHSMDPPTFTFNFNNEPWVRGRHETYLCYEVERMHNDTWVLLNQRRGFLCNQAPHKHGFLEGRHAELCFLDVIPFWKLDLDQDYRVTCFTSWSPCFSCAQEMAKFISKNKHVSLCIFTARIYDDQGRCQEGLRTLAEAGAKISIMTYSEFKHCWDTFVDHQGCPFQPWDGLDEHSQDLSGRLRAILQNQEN
# Chain of Peroxisome proliferator-activated receptor delta (Homo sapiens) (Q03181 whole entry, looked up): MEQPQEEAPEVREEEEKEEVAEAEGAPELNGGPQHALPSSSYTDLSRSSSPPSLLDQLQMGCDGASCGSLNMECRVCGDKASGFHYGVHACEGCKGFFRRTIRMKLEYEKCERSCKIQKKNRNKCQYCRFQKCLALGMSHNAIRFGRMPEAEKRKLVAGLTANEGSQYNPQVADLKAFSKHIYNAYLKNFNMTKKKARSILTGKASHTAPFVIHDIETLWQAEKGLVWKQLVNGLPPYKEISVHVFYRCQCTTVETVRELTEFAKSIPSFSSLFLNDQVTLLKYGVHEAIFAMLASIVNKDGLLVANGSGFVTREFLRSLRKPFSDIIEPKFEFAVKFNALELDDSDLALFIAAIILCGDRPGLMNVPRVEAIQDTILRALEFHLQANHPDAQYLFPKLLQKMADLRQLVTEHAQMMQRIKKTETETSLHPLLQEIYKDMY
# Chain of Bile acid receptor (Homo sapiens) (Q96RI1 whole entry, looked up): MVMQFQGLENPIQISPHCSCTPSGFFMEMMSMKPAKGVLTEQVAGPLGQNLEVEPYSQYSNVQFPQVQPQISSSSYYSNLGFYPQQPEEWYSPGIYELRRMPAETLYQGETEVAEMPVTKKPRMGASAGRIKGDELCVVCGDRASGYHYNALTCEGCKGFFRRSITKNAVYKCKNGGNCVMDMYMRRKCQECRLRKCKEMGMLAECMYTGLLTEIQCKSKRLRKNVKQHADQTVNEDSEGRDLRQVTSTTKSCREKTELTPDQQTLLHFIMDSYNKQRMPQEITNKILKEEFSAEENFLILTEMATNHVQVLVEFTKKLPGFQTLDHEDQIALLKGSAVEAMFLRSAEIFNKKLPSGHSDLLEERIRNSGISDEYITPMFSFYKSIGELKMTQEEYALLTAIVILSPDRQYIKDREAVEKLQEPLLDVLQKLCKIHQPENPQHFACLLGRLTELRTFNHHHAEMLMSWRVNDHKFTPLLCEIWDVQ
# Chain of Androgen receptor (Homo sapiens) (P10275 whole entry, looked up): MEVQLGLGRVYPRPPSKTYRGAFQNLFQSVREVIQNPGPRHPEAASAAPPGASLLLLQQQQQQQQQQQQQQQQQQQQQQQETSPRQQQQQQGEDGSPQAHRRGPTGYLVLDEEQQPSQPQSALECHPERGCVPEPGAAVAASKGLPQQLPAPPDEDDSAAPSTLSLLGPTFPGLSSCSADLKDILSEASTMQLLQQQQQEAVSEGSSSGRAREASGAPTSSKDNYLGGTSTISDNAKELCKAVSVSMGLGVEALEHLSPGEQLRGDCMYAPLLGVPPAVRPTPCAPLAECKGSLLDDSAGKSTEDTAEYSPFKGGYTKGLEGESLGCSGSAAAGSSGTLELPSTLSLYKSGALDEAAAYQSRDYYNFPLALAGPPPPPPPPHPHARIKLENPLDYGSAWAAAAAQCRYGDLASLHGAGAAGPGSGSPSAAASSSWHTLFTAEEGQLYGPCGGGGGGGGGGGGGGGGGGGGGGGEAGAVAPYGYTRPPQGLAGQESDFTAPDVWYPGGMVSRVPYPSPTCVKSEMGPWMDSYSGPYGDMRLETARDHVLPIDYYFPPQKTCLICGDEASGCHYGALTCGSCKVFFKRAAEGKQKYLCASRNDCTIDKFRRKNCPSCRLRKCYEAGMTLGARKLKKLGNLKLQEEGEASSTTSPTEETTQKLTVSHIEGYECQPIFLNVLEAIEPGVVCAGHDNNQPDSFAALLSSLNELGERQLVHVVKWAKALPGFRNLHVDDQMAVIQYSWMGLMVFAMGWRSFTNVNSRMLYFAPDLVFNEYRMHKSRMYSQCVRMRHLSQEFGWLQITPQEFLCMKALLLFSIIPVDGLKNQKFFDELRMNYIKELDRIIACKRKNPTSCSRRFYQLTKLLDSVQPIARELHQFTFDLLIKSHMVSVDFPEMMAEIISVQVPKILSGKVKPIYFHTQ
compound,measurement,setting,value
C[C@H](CCC(=O)O)[C@H]1CC[C@H]2[C@@H]3[C@H](O)C[C@@H]4C[C@H](O)CC[C@]4(C)[C@H]3C[C@H](O)[C@]12C,Potency,[1],inactive
same,activation,[2],0.114% (inactive)
same,Potency,[3],inactive
[O-][N+](=Nc1ccccc1)c1ccccc1,Potency,[1],inactive
same,activation,[2],3.15% (inactive)
same,Potency,[3],inactive
same,max response,[4],22.2%
same,outcome,[5],inactive
COc1ccc(C[C@H](C)NC[C@@H](O)c2ccc(O)c(NC=O)c2)cc1,outcome,[6],inactive
Cc1cc(-c2ccc(N=Nc3ccc4c(S(=O)(=O)O)cc(S(=O)(=O)O)c(N)c4c3O)c(C)c2)ccc1N=Nc1ccc2c(S(=O)(=O)O)cc(S(=O)(=O)O)c(N)c2c1O,outcome,[6],inactive
OB(O)O,Potency,[1],inactive
same,outcome,[7],inactive
same,activation,[2],-3.94% (inactive) and -21.4% (inactive)
same,Potency,[3],inactive
same,max response,[4],1.13%
same,outcome,[5],inactive
OC[C@H]1O[C@@H]2O[C@H]3[C@H](O)[C@@H](O)[C@@H](O[C@H]4[C@H](O)[C@@H](O)[C@@H](O[C@H]5[C@H](O)[C@@H](O)[C@@H](O[C@H]6[C@H](O)[C@@H](O)[C@@H](O[C@H]7[C@H](O)[C@@H](O)[C@@H](O[C@H]1[C@H](O)[C@H]2O)O[C@@H]7CO)O[C@@H]6CO)O[C@@H]5CO)O[C@@H]4CO)O[C@@H]3CO,Potency,[1],inactive
same,activation,[2],3.77% (inactive) and 9.85% (inactive)
same,Potency,[3],inactive
O=C1c2ccccc2C(=O)c2c1ccc(O)c2O,outcome,[6],inactive
O=c1n(CC2CO2)c(=O)n(CC2CO2)c(=O)n1CC1CO1 (stereo not drawn),Potency,[1],inactive
same,activation,[2],-4.93% (inactive)
same,Potency,[3],inactive
OCc1ccccc1,Potency,[1],inactive
same,activation,[8],-14.4% (inactive)
same,outcome,[9],inactive
same,activation,[2],-0.651% (inactive)
same,Potency,[3],inactive
